These results are taken from PubChem BioAssay (NCI).

Where “and” joins values, the source holds several entries; their conditions need not be identical. Equal entries are not always repeated. About 83,000 compounds went through this panel and 20% of them were active in at least one assay; those are over-represented in the sample as a whole.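 Single-concentration screen, 48 h exposure, 96-well plates. Endpoint: percent growth. Below 10 = active.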 Unmarked numbers belong to inactive results. Calls of active or inactive are those of the source.

The subject of the assay is HL-60(TB) leukemia. The assay can be described thus: NCI-60 one-dose screen, 48 h (100 = growth as untreated, 0 = no growth, -100 = all killed). The following applies: 10 µM unless noted.
For the molecule `NC(Cc1ccc(O)cc1)C(=O)N/N=C/c1ccccc1O` (centres undefined), the growth was 93.7%.

With `CCOC(C)(c1ccc(Cl)cc1)C1CCNCC1` (centres undefined), the growth was 86.1%.

Regarding `CC1CCC(=O)N1c1ccc(N)cc1` (centres undefined), the growth was 104%.

Turning to `COc1cc(OC)c2c(c1)c1nc3cc(C)c(C)cc3nc1n2CCN(C)C`, the growth is 103%.

Regarding `NC(=O)c1cc2c3ccccc3ccn2c1-c1ccccc1`, the growth was -3.94% (active).

On to `COc1cc2c(cc1OCCCN1CCN(CCCOc3cc4c(cc3OC)C(=O)N3C[C@H](F)C[C@H]3C=N4)CC1)N=C[C@@H]1C[C@@H](F)CN1C2=O`, for which the growth is -28.8% (active).

As for `O=C(Nc1ccc(Cl)c(Cl)c1)Nc1ccc(Cl)c([N+](=O)[O-])c1`, the growth was -39.9% (active).

For the molecule `COc1cccc(C(=O)NNc2nc(N3CCN(C4CCCCC4)CC3)nc(N3CCN(C(c4ccccc4)c4ccccc4)CC3)n2)c1`, the growth was 18.5%.

In the case of `CSc1nc(N)nc2c1ncn2C`, the growth was 75.8%.

Take `O=C1C(Cl)=C(Nc2ccc(Nc3ccccc3)c(NC3=C(Cl)C(=O)c4ccccc4C3=O)c2)C(=O)c2ccccc21`: the growth is 61.6%.

On to `CCCNc1nc(SC)nc(-c2cccc(N)c2)c1C#N`, for which the growth was 98.9%.

Take `O=C(O)C1C(c2ccccc2)c2ccccc2C(O)C1CO` (centres undefined): the growth was 102%.

`CC(=O)OC1C=CC(OC(C)=O)O1` (centres undefined): the growth was 102%.

Take `COc1ccccc1NC(=O)c1sc2nc3c(cc2c1N)C(=O)CCC3`: the growth was 98.6%.

Turning to `CN1CCC(c2ccccc2)(c2ccccc2)C(=O)C1`, the growth is 90.8%.

Consider `O=[N+]([O-])c1ccc(Cl)c(S(=O)(=O)O)c1`, for which the growth was 96.4%.

Take `O=C(Nc1ccc(-n2cc(-c3ccncc3)c(-c3ccc(Cl)c(O)c3)n2)cc1)c1cc(C(F)(F)F)cc(C(F)(F)F)c1`: the growth is 52.6%.

`Cc1nn(-c2nc3ccccc3s2)c(C)c1Oc1ccccc1O`: the growth is 60.3%.

Turning to `N#CC1=C(N)n2nc(-c3ccncc3)nc2NC1c1cccc2ccccc12` (centres undefined), the growth is 89.8%.

With `O=C(OCc1ccc2c(Cl)cc(Cl)c(O)c2n1)n1cncn1`, the growth is 17.7%.

Regarding `Cc1sc(N=Nc2ccc(N(C)C)cc2)[n+]([O-])c1C`, the growth is 92.7%.

`OCCOc1c(Cl)cc(Cl)cc1Cl`: the growth was 118%.

For the molecule `O=C(Cn1c(C(=O)c2ccccc2)nc2ccccc21)c1ccc(F)cc1`, the growth was 17.4%.

With `O=C1CSC(c2ccccc2Cl)N1c1nnc(Cn2cnnc2)o1` (centres undefined), the growth is -17.3% (active).

Take `CCCNC(=O)Nc1ccc2cc3ccc(NC(=O)NCCC)cc3nc2c1`: the growth was 74.9%.

Consider `COc1ccc(Cc2cc(-c3ccccc3)nn(Cc3ccccc3)c2=O)cc1OC`, for which the growth was 25.8%.

For `COc1cc(/C=N/NC(=O)c2cnn3c2NC(c2ccccc2)C3)ccc1OC1CCCC1` (centres undefined), the growth is 40.8%.

Turning to `CCCCCN(CCCCC)CC(O)c1cc2c(c3ccccc13)CCCC2` (centres undefined), the growth is 18.6% and 58.1%.

Consider `N#Cc1c(-c2ccc(Cl)cc2)nc(SCC(=O)NC2=NN=C(c3ccccc3)CS2)[nH]c1=O`, for which the growth was 4.11% (active).

Consider `Cn1ccnc1C(=O)C(=O)Nc1ccc(CC(=O)Nc2ccccc2)cc1`, for which the growth is 107%.

For the molecule `N#C/C(=C\c1ccc2ccccc2c1)c1cc2ccccc2[nH]1`, the growth is 10.5%.

On to `CNCc1cccc2c1OCCOCCOCCN(CCN1CCOCC1)S(=O)(=O)c1ccc(cc1)-c1cnc(N)c(n1)C(=O)N2`, for which the growth was -23.5% (active).

For the molecule `Nc1cccc(-c2nc3sccn3c2-c2ccnc(NCCNS(=O)(=O)c3ccc(C(F)(F)F)cc3)n2)c1`, the growth is 89.1%.

On to `C[N+](C)=c1ccc2nc3c(cc(Nc4ccccc4)c4ccccc43)oc-2c1`, for which the growth was 25.8%.

For `c1cc2[nH]ncc2cc1-c1nc2ccc3[nH]ncc3c2c2c1CCCC2`, the growth was -18.3% (active).

Consider `O=C(Nc1cccc(Cl)c1)Nc1cc(C(F)(F)F)ccc1Cl`, for which the growth was -6.22% (active).

For `CCOC(=O)C1=C(N)Oc2c(sc3c(C)cccc23)C1c1ccc(OC)cc1` (centres undefined), the growth was 1.54% (active).

In the case of `Cc1cc(O)c(C(C)C)cc1N`, the growth was 83.9% and 122%.

With `Cc1nn(-c2ccccc2)c(N2CCOCC2)c1-c1nc2ccc([N+](=O)[O-])cc2[nH]1`, the growth is 77.1%.
